Hits are enriched below; roughly 7.9% of the tested compounds scored in any of these assays.
Lassa entry inh = qHTS for Inhibitors of binding or entry into cells for Lassa Virus; Lassa virus pseudotype entry inhibition, cell reporter; Potency, µM (highest dose often 37.9 µM), hits mostly inhibitors; actives 1.2% (n = 300,000); AID 540256, 2011; calls by dose curve; tested in HEK293 cells; also: nearly all actives have a fitted effect of over 50% in size
HCMV inh = qHTS Assay for inhibitors of the human cytomegalovirus (HCMV); HFF cells, HCMV-luciferase reporter, 72 h; active compounds read low; activity change, negative = inhibition, % at 57.5 µM; actives 4.5% (n = 410,000); AID 1259415, 2018; in the data active = activity change below about -60%; inconclusive = no clear call, values can overlap the other calls; inactive = above about -39%
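Inhibition of viral replication was scored as loss of reporter luminescence in HFFs infected with HCMV-luciferase (MOI 1 PFU/cell) for 72 h; compounds tested at 2 doses, normalized to buffer and Salinomycin controls.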
HCV inhibitor = qHTS Assay for Inhibitors of Hepatitis C Virus (HCV); Huh7.5.1 HCVcc-Cre infection, luciferase reporter, 44 h; actives 3.4% (n = 340,000); AID 651820, 2012; Potency, µM (series often up to 41.8 µM), actives largely listed as inhibitors; active = well fitted inhibition curve with a large enough effect; inconclusive = small, poorly fitted or top-dose-only effect, or another doubt; inactive = no such curve, though single readings can be large or run the other way
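After 44 h co-culture of compound, cells and HCVcc-Cre (~0.5 moi), substrate is added for 15 min at room temperature and luciferase measured over 15 sec. Cells were seeded at 1,000/well and pre-cultured 4 h.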
FMDV inh = High Throughput Screening for Foot and Mouth Disease Virus Antivirals; FMDV antiviral cell-based qHTS; Potency, µM (titrated, usually from 57.9 µM), usual class: inhibitors; actives 1.2% (n = 410,000); calls by dose curve; tested in HEK293T cells; also: read-out not given here; nearly all actives have a fitted effect of over 45% in size
MARV entry inh = qHTS for inhibitors of binding or entry into cells for Marburg Virus; Marburg virus pseudotyped entry inhibition, cell reporter; Potency, µM (doses to about 37.8 µM), hits mostly inhibitors; actives 1.8% (n = 300,000); calls by dose curve; tested in HEK293 cells
Of the large screens only hits and unclear results are named; the others gave an inactive call; ! = repeats disagree.

O=C(NCC(=O)N1CCN(Cc2ccccc2)CC1)c1ccc(Cl)cc1	HCMV inh -62, HCV inhibitor inconclusive, FMDV inh inconclusive (no result: Lassa entry inh, MARV entry inh)
Cc1ccc(Nc2cc(C)nc3c(C)cccc23)cc1	HCV inhibitor inconclusive, MARV entry inh 10µM
Cc1c(C(=O)N(C)C)sc2nc(-c3ccccn3)[nH]c(=O)c12	none
C[C@H]1[C@@H]2O[C@H]2CCO[C@H]1c1cccc(Br)c1	none (no result: Lassa entry inh, HCMV inh, HCV inhibitor, FMDV inh)
O=C(NCCOCCO)C(=O)Nc1c2c(nn1-c1ccc(F)cc1)CSC2	none (no result: HCV inhibitor, MARV entry inh)
CCc1cc2c(nc1CC)CCN(CCC(C)=NOC[C@@H](C)[C@H](OCc1ccccc1)C(C)C)C2	none (no result: Lassa entry inh, HCMV inh, HCV inhibitor, FMDV inh)
CC1(C(=O)Nc2ccc3c(c2)OCCO3)CCC(=O)N1C1CC1 (stereo not drawn)	HCMV inh -100 (no result: Lassa entry inh, HCV inhibitor, MARV entry inh)
Cc1cccc(N2CCN(C(=O)CNC(=O)Cc3ccccc3)CC2)c1C	HCV inhibitor inconclusive (no result: Lassa entry inh, MARV entry inh)
Cc1ccccc1N1C(=O)C[C@@H](Sc2nnc(-c3ccccc3)o2)C1=O	none (no result: Lassa entry inh, HCMV inh, HCV inhibitor, FMDV inh)
CCOC(=O)c1ccc(NS(=O)(=O)c2cc(Br)cc3c2N(C(C)=O)C(C)C3)cc1 (stereo not drawn)	none (no result: HCV inhibitor)
COc1ccc(C2Nc3ccccc3C(=O)N2Cc2ccco2)cc1COc1ccc(NC(C)=O)cc1 (stereo not drawn)	Lassa entry inh inconclusive, HCMV inh -62, HCV inhibitor inconclusive, MARV entry inh inconclusive
O=C1C=CN(S(=O)(=O)c2ccc(Cl)cc2)C(c2cccs2)C1 (stereo not drawn)	none (no result: Lassa entry inh, HCV inhibitor, FMDV inh, MARV entry inh)
O=C(Nc1ccc(N2CCN(C(=O)c3ccco3)CC2)cc1)c1ccco1	MARV entry inh inconclusive
NC(=O)C1CCN(c2nc(-c3ccccc3F)cs2)CC1	none (no result: Lassa entry inh, HCV inhibitor, MARV entry inh)
CCCC(C)(C)C(=O)N1CCC1(C)C(=O)Nc1ccc2c(c1)OCCO2 (stereo not drawn)	HCMV inh -66 (no result: Lassa entry inh, HCV inhibitor, MARV entry inh)
COc1ccc(CN(C(=O)CSc2nnc(-c3c[nH]c4ccccc34)o2)c2ccc(F)cc2)cc1OC	Lassa entry inh 7.1µM, HCMV inh -70, HCV inhibitor 5µM, FMDV inh inconclusive, MARV entry inh inconclusive
Cc1ccc(SCC(=O)Nc2cccc(S(=O)(=O)N3CCOCC3)c2)cc1C	HCV inhibitor inconclusive (no result: Lassa entry inh, MARV entry inh)
Cc1ccc(CC(=O)Nc2ncc([N+](=O)[O-])s2)cc1	none (no result: Lassa entry inh, MARV entry inh)
O=c1[nH]c(-c2ccccn2)nc2sc(-c3ccccc3)cc12	Lassa entry inh 2.2µM, HCMV inh -112, HCV inhibitor 1.6µM, MARV entry inh inconclusive
CC1CCN(CCCn2c(SCC(=O)Nc3ccccc3Cl)nc3ccccc3c2=O)CC1	Lassa entry inh 6.3µM, HCV inhibitor 11µM, MARV entry inh inconclusive
O=C(Nc1c2c(nn1-c1ccc(Cl)cc1)CS(=O)(=O)C2)c1ccc(Br)cc1	Lassa entry inh inconclusive, HCMV inh -75.9, FMDV inh inconclusive (no result: HCV inhibitor, MARV entry inh)
CC(=O)Nc1ccc(NC(=O)CSc2nc3ccccc3c(=O)n2CCCN2CCOCC2)cc1	none
CCc1cc(-c2[nH]ncc2-c2ccc(OC)cc2)c(O)cc1O	Lassa entry inh inconclusive, HCMV inh -98, HCV inhibitor 4µM, FMDV inh 11µM, MARV entry inh inconclusive
FC(F)(F)c1nnc(-c2ccccc2)nc1N1CCOCC1	none
CCCC(=O)N1CCN(c2ccc(NC(=O)c3ccco3)cc2)CC1	HCV inhibitor 3.2µM
COc1ccc(-c2cn[nH]c2-c2ccc(O)cc2O)cc1OC	none
O=C(Nc1cccc(S(=O)(=O)N2CCCC2)c1)c1cccc(S(=O)(=O)N2CCOCC2)c1	HCV inhibitor inconclusive (no result: Lassa entry inh, MARV entry inh)
COc1ccc(CNC(=O)C(CC(C)C)NS(=O)(=O)c2ccc3c(c2)CCN3C(C)=O)cc1 (stereo not drawn)	none (no result: HCV inhibitor)
CCNc1nc(NCC)nc(SCCOc2ccc(C)cc2)n1	Lassa entry inh inconclusive, HCV inhibitor inconclusive, FMDV inh inconclusive, MARV entry inh 16µM
CNC(=O)Oc1ccc2c(c1)[C@]1(C)CCN(C)[C@@H]1N2C	MARV entry inh 0.28µM!
COc1ccc(N2CC(NC(=O)c3ccc4c(c3)OCO4)CC2=O)cc1 (stereo not drawn)	none (no result: HCV inhibitor, MARV entry inh)
O=C(COC(=O)c1cccs1)Nc1nc(-c2ccccc2)cs1	Lassa entry inh inconclusive
COc1ccc(N(Cc2ccccc2)C(=O)CSc2nnc(Cn3nnc4ccccc43)o2)cc1	Lassa entry inh inconclusive, HCV inhibitor 14µM, FMDV inh inconclusive, MARV entry inh inconclusive
O=C(Nc1cccc(S(=O)(=O)C(F)F)c1)c1ccc(Cl)c(S(=O)(=O)N2CCOCC2)c1	Lassa entry inh inconclusive, HCMV inh inconclusive, HCV inhibitor 13µM, FMDV inh 40µM, MARV entry inh 10µM!
CC(CN1CCN(C)CC1)OC(=O)c1ccc(F)cc1 (stereo not drawn)	Lassa entry inh inconclusive, HCMV inh -71
CN(C)c1ccc(/C=N/NC(=S)NCc2ccco2)cc1	Lassa entry inh 2.06µM, MARV entry inh inconclusive
CC(C)CCNC(=O)CN1C(=O)COc2ccc(S(=O)(=O)N3CCOCC3)cc21	FMDV inh inconclusive (no result: HCV inhibitor)
Cc1cc(Nc2cccc(Br)c2)c2ccccc2n1	HCMV inh -71.5, HCV inhibitor 7.08µM, FMDV inh inconclusive, MARV entry inh inconclusive
COc1ccccc1CNC(=O)c1cc2cccc3c2n1CC(C)S3 (stereo not drawn)	none (no result: HCV inhibitor, MARV entry inh)
CSc1nc(Oc2cccc(C(F)(F)F)c2)cc(C(F)(F)F)n1	MARV entry inh inconclusive
CCc1ccc(NC(=O)CSc2nc3ccccc3c(=O)n2CCCC(=O)NCCCN2CCOCC2)cc1	Lassa entry inh inconclusive, HCV inhibitor 11µM, MARV entry inh inconclusive
O=C(NN1CCN(Cc2ccccc2Cl)CC1)c1ccc(Cl)cc1	HCMV inh -61, FMDV inh inconclusive
Cc1ccc(NC(=O)CSc2ccc(-c3cccs3)nn2)cc1Cl	none (no result: HCV inhibitor, MARV entry inh)
COc1ccc(NC(=O)c2cc(S(=O)(=O)N3CCCC3)oc2C)cc1	HCMV inh -65 (no result: Lassa entry inh, MARV entry inh)
CCCCC(CC)COC(=O)c1ccccc1C(=O)OCC(CC)CCCC (stereo not drawn)	HCV inhibitor 5.6µM (no result: Lassa entry inh, MARV entry inh)
CN1CC[C@@]2(C)c3cc(O)ccc3N(C)C12 (stereo partly drawn)	Lassa entry inh 8.2µM, MARV entry inh 7.9µM (no result: HCMV inh, HCV inhibitor, FMDV inh)
C(=NN1CCCCCC1)c1c[nH]c2ccccc12	none
O=P(O)(O)CN1CCNCCN(CP(=O)(O)O)CCNCC1	HCMV inh -61, HCV inhibitor inconclusive, MARV entry inh inconclusive
CC(CN1CCN(C)CC1)OC(=O)c1ccccc1 (stereo not drawn)	none
S=C(NCc1ccco1)N/N=C/c1ccncc1	none
Brc1ccc2[nH]cc(/C=N/N3CCCCC3)c2c1	HCMV inh -84, HCV inhibitor inconclusive
